Laboratory results as given in PubChem BioAssay AID1159580 (chemical genetic matrix, 2015).
Among all 5,500 compounds or so, about 2,000 (36%) were called active. Not shown: some 18% with an inconclusive outcome. No stated cut-off is given here; in the data, active means normalized growth mostly below about 0.91 (no sharp cut-off); inconclusive means no clear call, values can overlap the other calls; inactive means mostly above about 0.92. Some of the results follow.

Assay: chemical genetic growth profiling, strain panel (AID 1159580);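 further: tested at 20 µM; growth read once vehicle control cultures reached saturation at 30 °C; 1 = growth at the plate median or of vehicle wells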
Conditions: S. cerevisiae deletion strains, growth OD

Measured: normalized growth

C[C@]12C=CC(=O)C=C1CC[C@@H]1C2=CC[C@]2(C)[C@@H](C(=O)CN3CCN(c4cc(N5CCCC5)nc(N5CCCC5)n4)CC3)CC[C@@H]12
inactive: locus YAL013W, strain DEP1, stronger effect = lower value 0.97 | locus YAL040C, strain CLN3, stronger effect = lower value 0.998 | locus YCL061C, strain MRC1 (second series), stronger effect = lower value 0.976 | locus YDR363W, strain ESC2, stronger effect = lower value 0.964 | locus YER002W, strain NOP16, stronger effect = lower value 1.01 | locus YGR078C, strain PAC10, stronger effect = lower value 0.995 | locus YMR263W, strain SAP30, stronger effect = lower value 0.993 | locus YMR307W, strain GAS1, stronger effect = lower value 0.998 | locus YNL128W, strain TEP1, stronger effect = lower value 1.03 | locus YNL175C, strain NOP13, stronger effect = lower value 1.02 | locus YNL197C, strain WHI3, stronger effect = lower value 1.04 | locus YNL224C, strain SQS1, stronger effect = lower value 1.01 | locus YOR083W, strain WHI5 (second series), stronger effect = lower value 1.01
